This is a sample that favours compounds with a hit; in the whole collection about 3.8% have one here.
mIDH1 inhibitor: qHTS for Inhibitors of mutant isocitrate dehydrogenase 1 (IDH1): qHTS; Potency, µM (top dose mostly 76.6 µM), for inactives: top-dose activity change, negative = inhibition, usual class: inhibitors; IDH1-R132H enzyme, NADPH consumption, diaphorase/resazurin fluorescence; actives 0.093% (n = 390,000); Isocitrate dehydrogenase [NADP] cytoplasmic (Homo sapiens), O75874; also: % is scaled to controls: 0 for no effect and ±100 for the full control effect; nearly all actives have a fitted effect of over 65% in size
Target sequence (O75874 whole entry R132H, stated change not applied): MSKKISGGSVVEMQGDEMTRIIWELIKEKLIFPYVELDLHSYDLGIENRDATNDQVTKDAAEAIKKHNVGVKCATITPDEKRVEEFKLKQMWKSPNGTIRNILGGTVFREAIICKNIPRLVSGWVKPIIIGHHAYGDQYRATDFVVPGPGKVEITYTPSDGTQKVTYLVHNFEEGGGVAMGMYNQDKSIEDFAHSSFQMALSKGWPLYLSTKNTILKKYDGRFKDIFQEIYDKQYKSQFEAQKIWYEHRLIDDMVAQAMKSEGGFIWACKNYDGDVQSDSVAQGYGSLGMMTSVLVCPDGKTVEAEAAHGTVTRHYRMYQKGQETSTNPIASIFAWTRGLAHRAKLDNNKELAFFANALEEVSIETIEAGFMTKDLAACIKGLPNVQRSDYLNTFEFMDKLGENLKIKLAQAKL
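IDH1-R132H (0.5 ug/mL) preincubated 30 min with compound, then NADPH (0.016 mM) and alpha-KG (2 mM) added; 80 min at RT, pH 7.5. Remaining NADPH coupled via diaphorase/resazurin to fluorescence (540/590 nm); concentration-response curves normalized to no-enzyme control.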
Nrf2 inh: Nrf2 qHTS screen for inhibitors. A549 ARE-Fluc reporter, luciferase luminescence, 18-24 h. actives 2.1% (n = 360,000). AID 504444, 2011. Potency, µM (highest dose often 46 µM), for inactives: at the highest dose activity change, negative = inhibition, hits mostly inhibitors; also: % is scaled to controls: 0 for no effect and ±100 for the full control effect; nearly all actives have a fitted effect of over 60% in size
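Reporter: ARE-Fluc in A549. Exposure: 18-24 h, 37 °C, 5% CO2, 5% FBS OPTI-MEM. Readouts: fluorescent cytotoxicity (CellTiter-Fluor), then luminescent Nrf2 signal after BugLite.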
Nrf2 activator: qHTS of Nrf2 Activators; Potency, µM (top dose mostly 46.1 µM), without a hit: at the highest dose activation, usual class: activators; actives 0.31% (n = 410,000); AREc32 ARE-luciferase reporter (MCF7-derived line), luminescence, 24 h; also: % of control where 0% means no effect; nearly all actives have a fitted effect of over 65% in size
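Luciferase luminescence (Steady-Glo, 30 min at room temperature) served as the read-out of ARE activation in AREc32 cells treated with compounds for 24 hr at 37 deg C.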
A549 viability: Nrf2 qHTS screen for inhibitors: counterscreen for cytotoxicity | A549 ARE-Fluc cells, CellTiter-Fluor viability, 18-24 h | Potency, µM (doses to about 46 µM), without a hit: top-dose activity change, negative = cytotoxicity, usual class: inhibitors | actives 0.16% (n = 390,000) | AID 504648, 2011; also: % is scaled to controls: 0 for no effect and ±100 for the full control effect
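A549 ARE_Fluc cells in 5% FBS OPTI-MEM were exposed to compounds in concentration-response for 18-24 h at 37 deg C. Viability was read by CellTiter-Fluor fluorescence (Ex 405/Em 525) after 30 min, before the luciferase read.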
ELG1 repair inh: qHTS screen for small molecules that inhibit ELG1-dependent DNA repair in human embryonic kidney (HEK293T) cells expressing luciferase-tagged ELG1; HEK293T ELG1-luciferase reporter, luminescence, 16 h; DNA damage induced by 5-fluorouridine; Potency, µM (titrated, usually from 46.1 µM), inactives show top-dose activity change, negative = inhibition, usual class: inhibitors; actives 2.3% (n = 330,000); AID 504467, 2011; also: % is scaled to controls: 0 for no effect and ±100 for the full control effect; nearly all actives have a fitted effect of over 55% in size
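Quantitative HTS, concentration-response format. 2,000 cells/well co-treated with 5-fluorouridine and compound, 16 hr in 5% CO2 at 37 °C; ONE-Glo luminescence read after 30 min.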
* hit, by the source's call; ? = inconclusive; · = not tested or not shown. Calls follow the shape of the dose curve; as a rule, active = well fitted curve in the direction sought with a large enough effect; inconclusive = small, poorly fitted or top-dose-only effect, or another doubt; inactive = no such curve, though single readings can be large; an effect the other way counts as inactive or inconclusive. Potency is read from the fitted curve at half-maximal effect.

SMILES	mIDH1 inhibitor	Nrf2 inh	Nrf2 activator	A549 viability	ELG1 repair inh
CCOC(=O)N1CCC(NC(=O)c2cc(C(=O)NCc3ccc(F)cc3)ccc2CO)CC1	-6%	-24%	0%	-8%	-15%
O=C(CCc1nc2ccccc2s1)N1CCN(c2ccccc2)CC1	-7%	?	1%	0%	-15%
O=C(OCC#CCSc1nnc(-c2cccc3ccccc23)o1)c1ccsc1	·	?	·	-4%	·
Cc1ccc(-n2nc3c(=O)n(C(C)C(=O)NCCC4=CCCCC4)nc(C)c3c2C)cc1 (stereo not drawn)	-3%	21µM*	1%	-16%	-25%
O=C(NC1CCCc2c1cnn2-c1ccccc1F)c1ccccn1 (stereo not drawn)	-5%	?	3%	0%	?
CCc1cc(C(=O)c2ccc(OC)cc2)c(NC(=O)CN2CCCCC2)s1	-7%	2%	-1%	0%	-5%
COc1ccc(-c2csc3ncnc(N4CCN(S(=O)(=O)c5ccc(Cl)s5)CC4)c23)cc1	11%	-9%	4%	0%	8.2µM*
CCOc1ccc(OCC)c(NC(=O)c2nnn(Cc3cc(Br)ccc3OC)c2N)c1	-3%	-6%	1%	1%	·
Cn1c(Oc2ccc(Cl)cc2)c(C=O)c2ccccc21	6%	?	3%	-1%	12µM*
NNC(=O)c1cc(-c2cccs2)nc2ccccc12	1%	?	0%	26%	?
CCCCCn1c(=O)c(-c2nc3ccccc3[nH]2)c(O)c2ccccc21	-2%	11%	8%	-13%	7.3µM*
Cn1nc(C(C)(C)C)cc1C(=O)NNC(=O)c1cccc(Cl)c1	24%	-26%	2%	0%	7.3µM*
Cc1nc(N2CCOCC2)c2c(C)c(C(=O)Nc3ccccc3Cl)sc2n1	3%	3%	0%	0%	5%
CCSc1nnc(NC(=O)C2CCN(C(=O)c3ccco3)CC2)s1	·	?	·	3%	·
Cc1ccc(C(C)C)c(Oc2cnccn2)c1	1%	7%	0%	-10%	8%
O=C(CCSc1nnc(-c2ccncc2)o1)Nc1cccc(Cl)c1	9%	21µM*	3%	-4%	-17%
CCn1c(C(=O)N2CCC(C(=O)N3CCN(c4cccc(C)c4C)CC3)CC2)cc2sccc21	-10%	21µM*	-2%	-20%	·
COc1ccc(N2CCN(C(=O)COC(=O)c3cccc(S(=O)(=O)Nc4cccc(C)c4)c3)CC2)cc1	-5%	26µM*	0%	-5%	-9%
O=C(c1ccc(Oc2ccccc2)cc1)C1CCCN(C(=O)c2cnccn2)C1 (stereo not drawn)	4%	-19%	0%	-5%	21µM*
Cc1cccc(NC(=O)CN2CCc3cc4c(cc3C2C)OCCCO4)c1 (stereo not drawn)	-8%	23µM*	0%	-17%	21µM*
C[C@H](CO)N1C[C@H](C)[C@@H](CN(C)S(=O)(=O)c2ccccc2)Oc2ccc(NC(=O)Nc3ccccc3)cc2C1=O	2%	?	0%	-17%	21µM*
CCNCc1nc2cc(OC)c(OC)cc2c(=O)[nH]1	0%	·	-1%	-7%	-2%
O=C(N/N=C/c1ccc([N+](=O)[O-])o1)c1cc(-c2ccc(-c3ccccc3)cc2)nc2ccccc12	4%	?	17%	-28%	?
O=C(CC1C(=O)NCCN1Cc1ccc(-c2ccccc2)cc1)NCC1CC1 (stereo not drawn)	-5%	23µM*	2%	?	3%
COc1ccc(CNC(=O)C2CCN(S(=O)(=O)c3c(C)noc3/C=C/c3ccccc3F)CC2)cc1	-10%	·	6%	-2%	·
Cc1ccc(S(=O)(=O)Nc2ccc3nc(N)sc3c2)cc1	0%	7.3µM*	0%	-18%	?
